# Assay results as given in PubChem BioAssay (NCATS).
# Records with an inconclusive call do not appear. Entries that show only a call come without a potency. Calls of active or inactive are those of the source. Calls follow the shape of the dose curve; as a rule, active = well fitted curve in the direction sought with a large enough effect; inconclusive = small, poorly fitted or top-dose-only effect, or another doubt; inactive = no such curve, though single readings can be large; an effect the other way counts as inactive or inconclusive.
# Tests used:
# [1] = qHTS assay for measurement of the activity of small molecule inhibitors on Zika virus induced Caspase-3 activity in human astrocytoma cells (AID 1224859)
# Method in brief: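 Percent inhibition of virus-induced caspase-3/7 signal is calculated against uninfected and ZIKV-infected control cells. Cells are SNB-19, infected at 2 FFU/cell for 6 h after 1 h compound exposure.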
# [2] = qHTS Screen of the MIPE 4.0 Collection Against Ewings Sarcoma (RDES) (AID 1259252); also: potency is read from the fitted curve at half-maximal effect; nearly all actives have a fitted effect of over 35% in size
# Method in brief: (§1)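 After a 4 h attachment period in RPMI/5% FBS, cells were pin-dosed with test compounds; DMSO served as negative and 9.2 uM bortezomib (final) as positive control. Luminescent CellTiter-Glo signal at 48 h defined viability.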
# [3] = qHTS Screen of the MIPE 4.0 Collection Against Ewings Sarcoma (TC71) (AID 1259253); also: nearly all actives have a fitted effect of over 40% in size; also: potency is read from the fitted curve at half-maximal effect
# Method in brief: as §1
# [4] = qHTS Screen of the MIPE 4.0 Collection Against Ewings Sarcoma (EW8) (AID 1259255); also: nearly all actives have a fitted effect of over 35% in size; also: potency is read from the fitted curve at half-maximal effect
# Method in brief: as §1
# [5] = qHTS Screen of the MIPE 4.0 Collection Against Ewings Sarcoma (TC32) (AID 1259256); also: nearly all actives have a fitted effect of over 45% in size; also: potency is read from the fitted curve at half-maximal effect
# Method in brief: as §1
# [6] = qHTS assay for measurement of the activity of small molecule inhibitors on Zika virus induced Caspase-3 activity in human iPSC derived neural progenitor cells (hNPCs) (AID 1224857); also: nearly all actives have a fitted effect of over 65% in size
# Method in brief: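 Cells were plated at 350 per well and grown 16 to 20 hours. Compound pretreatment lasted one hour, after which ZIKV (2 FFU/cell) was added for 6 hours. Percent inhibition was normalized between uninfected and infected controls.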
# [7] = qHTS assay to identify small molecule inhibitors of chordoma cells - UCH-1 (AID 1259355); also: potency is read from the fitted curve at half-maximal effect; series mostly up to about 46 µM; nearly all actives have a fitted effect of over 55% in size
# Method in brief: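 Seed 800 cells per well; incubate overnight at 37 C, 5% CO2. Add test compounds (15 concentrations), then the auranofin–topoisomerase-agent combination. Incubate 48hr, add CellTiter-Glo, wait 30min, read luminescence.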
# [8] = qHTS assay to identify small molecule inhibitors of chordoma cells - UCH-2 (AID 1259356); also: series mostly up to about 46 µM
compound,measurement,setting,value
c1cc(-c2cnn3cc(-c4ccc(OCCN5CCCCC5)cc4)cnc23)ccn1,Potency,[1],inactive
same,Potency,[2],20.9 µM (active)
same,Potency,[3],14.8 µM (active)
same,Potency,[4],18.7 µM (active)
same,Potency,[5],20.9 µM (active)
CCOc1ccccc1OCCNC(C)Cc1ccc(OC)c(S(N)(=O)=O)c1 (stereo unspecified),Potency,[6],inactive
same,Potency,[3],inactive
same,Potency,[4],inactive
same,Potency,[5],inactive
COC(=O)C[C@](O)(CCCC(C)(C)O)C(=O)O[C@@H]1C(OC)=C[C@]23CCCN2CCc2cc4c(cc2[C@H]13)OCO4,Potency,[7],0.199 µM (active)
same,outcome,[8],inactive
